# Data from PMC4336329 (PLoS ONE, 2015).
# In all, about 310,000 compounds went through this assay and about 14,000 (4.5%) showed an effect of 50% or more. Effects have a minus sign here. For the sample, strong results were picked, then their nearest neighbours and some compounds at random.
# Molecular target: human ether-à-go-go-related gene (hERG) potassium channel (human, UniProt Q12809)
# Test: primary screen, population patch clamp on CHO cells stably expressing hERG; higher = less effect of the substance
# 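Also: peak tail current of the secondary pulse compared with the same well before compound.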
# human ether-à-go-go-related gene (hERG) potassium channel, sequence (Q12809 whole entry, looked up): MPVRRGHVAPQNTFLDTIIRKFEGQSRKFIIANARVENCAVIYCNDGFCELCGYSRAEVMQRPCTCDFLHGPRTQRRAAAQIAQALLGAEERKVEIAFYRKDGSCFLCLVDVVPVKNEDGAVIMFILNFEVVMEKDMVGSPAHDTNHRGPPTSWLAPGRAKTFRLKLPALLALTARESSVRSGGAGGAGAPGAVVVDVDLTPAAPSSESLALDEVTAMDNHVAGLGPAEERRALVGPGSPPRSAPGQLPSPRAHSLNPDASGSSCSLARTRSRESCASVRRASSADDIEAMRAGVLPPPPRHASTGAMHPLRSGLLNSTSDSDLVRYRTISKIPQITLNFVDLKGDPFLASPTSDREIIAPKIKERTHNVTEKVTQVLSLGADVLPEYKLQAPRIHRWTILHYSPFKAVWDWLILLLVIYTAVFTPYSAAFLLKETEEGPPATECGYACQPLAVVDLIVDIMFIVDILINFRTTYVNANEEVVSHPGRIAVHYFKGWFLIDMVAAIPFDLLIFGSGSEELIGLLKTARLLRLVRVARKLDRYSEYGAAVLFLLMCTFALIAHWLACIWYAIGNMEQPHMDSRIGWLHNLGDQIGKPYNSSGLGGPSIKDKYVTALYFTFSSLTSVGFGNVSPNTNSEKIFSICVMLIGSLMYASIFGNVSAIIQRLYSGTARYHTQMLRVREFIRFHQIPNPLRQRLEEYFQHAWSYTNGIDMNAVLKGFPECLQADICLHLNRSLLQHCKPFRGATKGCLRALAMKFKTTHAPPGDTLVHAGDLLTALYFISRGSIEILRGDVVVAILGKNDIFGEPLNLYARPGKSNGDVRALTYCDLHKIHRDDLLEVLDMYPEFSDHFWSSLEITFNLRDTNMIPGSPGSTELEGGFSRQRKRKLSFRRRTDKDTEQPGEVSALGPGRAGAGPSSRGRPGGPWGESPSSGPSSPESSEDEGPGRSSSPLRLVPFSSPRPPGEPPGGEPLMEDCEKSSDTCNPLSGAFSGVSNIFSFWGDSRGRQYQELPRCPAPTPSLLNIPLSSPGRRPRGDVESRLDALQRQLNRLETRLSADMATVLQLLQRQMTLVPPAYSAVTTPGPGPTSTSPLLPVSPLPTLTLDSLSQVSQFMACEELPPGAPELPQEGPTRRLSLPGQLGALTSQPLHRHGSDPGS
row,Compound,"hERG current change (%, negative = inhibition) at 10uM [%]"
1,CCOc1ccc(C(=O)CCC(=O)Nc2cc(C)ccn2)cc1,11.8
2,COc1ccc(N2CCN(c3nc4cc(C)ccc4cc3C=O)CC2)cc1,16.6
3,COc1ccccc1C(=O)NC1CC2CCC(C1)N2Cc1ccccc1 (stereo not drawn),-20.4
4,CN(C)c1ccc(NC(=O)N2CCOCC2)cc1,-3.34
5,COc1ccc(S(=O)(=O)N2CCC(n3cnc4ccccc43)CC2)cc1,-64.9
6,COc1cccc(S(=O)(=O)Nc2ccc(C(=O)Nc3ccncc3)cc2)c1,2.7
7,CC(=O)c1c(N2CCOCC2)nc(=S)n(-c2ccc([N+](=O)[O-])cc2)c1C,-46.2
8,O=C(NC1CCCCC1)c1ccc2snnc2c1,12.8
9,Cc1cccc(CNC(=O)c2ccc(NC(=O)C3=CSCCO3)cc2)c1,5.08
10,CCCCc1cc(=O)oc2cc(C)cc(OC(C)C(=O)NCc3cccnc3)c12 (stereo not drawn),-19.7
11,COCCn1c(C)cc(C(=O)COC(=O)c2cncc(Br)c2)c1C,-31.3
12,Cc1ccccc1C(=O)c1cccn1CC(=O)NCCCN1CCc2ccccc2C1,-78.6
13,Cc1ccc(C)c(OCCC(=O)OCC(=O)N2CCN(S(=O)(=O)c3ccc(Cl)cc3)CC2)c1,-29.8
14,COC(=O)CCCC(NC(=S)N1CC2C[C@@H](C1)Cn1c2cccc1=O)C(=O)OC (stereo partly drawn),8.56
15,CC(c1ccon1)N(C)C(=O)CCc1nnc(Cc2ccc(-c3ccccc3)cc2)o1 (stereo not drawn),-21.7
16,CC1(C)C=Cc2cc3ccc(=O)oc3cc2O1,3.51
17,CC(=O)n1cc([C@H]2C=C(C(=O)N3CCOCC3)O[C@@H](OCCCCO)C2)c2ccccc21,-17.1
18,COCCN(C(C)=O)c1nnc(-c2cnccn2)s1,6.11
19,Cc1ccc(CCNC(=O)C23CN(Cc4ccccc4)CC2C(c2ccc([N+](=O)[O-])cc2)=NO3)cc1 (stereo not drawn),-24
20,CC(C)C(C(=O)Nc1ccccc1F)N1C(=O)c2ccccc2C1=O (stereo not drawn),-3.78
21,O=C(Nc1cccc(C(F)(F)F)c1)C1CCCN1S(=O)(=O)c1cccc2cccnc12 (stereo not drawn),-12.4

row,Compound,"hERG current change (%, negative = inhibition) at 10uM [%]"
1,O=C(c1cc2ccccc2o1)N1CCN(c2cccc(C(F)(F)F)c2)CC1,3.21
2,COc1cc(/C=C/c2ccc3c(Br)cc(Br)c(O)c3n2)ccc1O,17.2
3,CCOC(=O)Nc1sc(C)c(C)c1C(N)=O,9.44
4,c1ccc(-c2nc(N3CCNCC3)nc3ccccc23)cc1,-65.2
5,Cc1nnc(SCC(=O)Nc2cc(C(C)(C)C)nn2-c2ccccc2)s1,-12.9
6,CCOC(=O)c1c(NC(=O)CC)sc2c1CCN(Cc1ccccc1)C2.Cl,-14.5
7,CCN(Cc1ccc(NC(C)=O)cc1)CC1CCCN(CCc2cccc(F)c2)C1 (stereo not drawn),-24.4
8,CN1CCN(C(=O)c2ccc(Oc3ccc([N+](=O)[O-])cc3)cc2)CC1,-50.6
9,O=C(c1ccco1)N1CCN=C1SCc1cccc(F)c1,-6.98
10,Nc1nnc(SCC(=O)Nc2ccc(F)c(Cl)c2)n1-c1ccccc1,-70.7
11,O=C(CSc1ccc2nnc(-c3cccnc3)n2n1)Nc1ccc(F)cc1,-31.5
12,CN1CCN(c2ccc(C(=O)c3ccc(Br)cc3)cc2[N+](=O)[O-])CC1,-72.1
13,O=C(N/N=C/c1cccc([N+](=O)[O-])c1)C(=O)N1CCCCCC1,-52.5
14,O=C(NCc1cccc(F)c1)C1CCC(=O)N(CC2CCCCC2)C1 (stereo not drawn),-9.08
15,O=C(NCCOCCOCCNC(=O)c1ccccc1)c1ccccc1,12.7
16,NC(=O)c1ccc(NC(=O)CCN2C(=O)c3ccccc3C2=O)cc1,16
17,C=CCn1c(COc2ccc(Cl)cc2)nnc1SCC(=O)Nc1ccc(S(N)(=O)=O)cc1,-9.02
18,CC1(C)Cc2nc3oc4c(N(CCO)Cc5ccccc5)ncnc4c3cc2CO1,-65.6
19,O=C(NCC1CCN(c2ccc(S(=O)(=O)N3CCOCC3)cc2)CC1)c1ccc(Cl)cc1,-57.2
20,Cc1cc(C(=O)Nn2c(-c3ccncc3)nc3ccccc3c2=O)ccc1[N+](=O)[O-],31.8
21,COc1ccc(CCNC(=O)CN2CCN(c3cccc(C(F)(F)F)c3)CC2)cc1,-46.3
